This is a sample that favours compounds with a hit; in the whole collection about 12% have one here.
HP1b binding inh: blocks HP1-beta chromodomain binding to methylated histone tails. AlphaScreen HP1-beta / biotin-H3K9me3 peptide binding. Potency, µM (doses to about 114 µM), for the others: at the highest dose activity change, negative = inhibition, usual class: inhibitors. actives 0.56% (n = 390,000). AID 540317; note: nearly all actives have a fitted effect of over 70% in size
Target sequence (P83916 whole entry, looked up): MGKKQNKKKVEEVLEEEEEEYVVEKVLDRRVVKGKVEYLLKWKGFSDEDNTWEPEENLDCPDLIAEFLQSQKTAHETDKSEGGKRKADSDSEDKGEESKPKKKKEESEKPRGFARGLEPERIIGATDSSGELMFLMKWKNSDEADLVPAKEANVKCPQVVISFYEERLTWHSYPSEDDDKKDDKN
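AlphaScreen: HP1-beta (50 nM) preformed 30 min with biotin-H3(1-18)K9me3 peptide (50 nM) in PBS pH 7.4, 0.01% Tween-20. Compound added for 30 min at RT, then streptavidin donor/nickel chelate acceptor beads (10 ug/mL) for 30 min.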
Sfp PPTase inh: Sfp phosphopantetheinyl transferase inhibition. Q9F4F7. Biochemical Sfp PPTase activity, qHTS. Potency, µM, for inactives: largest response in the series, negative = inhibition, usual class: inhibitors. actives 3.5% (n = 310,000). AID 1490;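 note: the enzyme is Sfp with the accession as filed and its product quenches rhodamine fluorescence; 0% = enzyme reaction without inhibitor and -100% = no enzyme wells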
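With Hepes-Na pH 7.6 buffer containing 10 mM MgCl2, Sfp (15 nM) modified BHQ-2-YbbR (12.5 uM) using rhodamine-CoA (5 uM). Two reads 30 minutes apart at 525/598 nm yielded each well's rate.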
BAZ2B block: BAZ2B (human) inhibition. Q9UIF8. AlphaScreen BAZ2B-H3K14Ac peptide displacement. Potency, µM (doses to about 114 µM), for inactives: at the highest dose activity change, negative = inhibition, actives largely listed as inhibitors. actives 4.4% (n = 360,000); note: % is set by controls: 0 for no effect and ±100 for the full control effect; nearly all actives have a fitted effect of over 60% in size
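AlphaScreen displacement: compounds (up to 110uM) incubated 30 min at room temperature with a preformed 50 nM BAZ2B/50 nM biotinylated H3K14Ac peptide complex in PBS pH 7.4 with Tween-20. Donor and acceptor beads at 10 ug/mL final added, 20 min light-protected before reading.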
G9a block: G9a (human) methyltransferase inhibition; actives 8.8% (n = 350,000); Q96KQ7; G9a H3K9 monomethylation, AlphaScreen, 2 h; Potency, µM (highest dose often 102 µM), inactives show top-dose activity, negative = inhibition, most hits filed as inhibitors; note: % is set by controls: 0 for no effect and ±100 for the full control effect; nearly all actives have a fitted effect of over 75% in size
Target sequence (Q96KQ7 913-1193 limits assumed): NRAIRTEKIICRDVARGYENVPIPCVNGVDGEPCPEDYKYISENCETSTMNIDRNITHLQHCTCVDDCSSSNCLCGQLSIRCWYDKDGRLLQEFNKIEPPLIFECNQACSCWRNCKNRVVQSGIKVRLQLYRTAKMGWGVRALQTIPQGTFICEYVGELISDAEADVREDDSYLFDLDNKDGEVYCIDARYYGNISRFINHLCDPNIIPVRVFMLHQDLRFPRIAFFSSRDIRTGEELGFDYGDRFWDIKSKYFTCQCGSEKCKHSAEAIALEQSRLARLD
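Quantitative HTS format: methyltransferase activity on a biotin-tagged H3K9 peptide is measured by AlphaScreen, using a rabbit anti-monomethyl-H3K9 antibody with streptavidin donor and anti-IgG acceptor beads. Final levels are 20 nM enzyme, 500 nM peptide, 20 uM SAM; 2 h RT.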
JMJD2A Tudor: JMJD2A Tudor domain (human) inhibition | Potency, µM (titrated, usually from 114 µM), without a hit: top-dose activity change, negative = inhibition, usual class: inhibitors | actives 4.4% (n = 390,000) | O75164 | AlphaScreen JMJD2A-Tudor / H3K4me3 peptide binding; note: % is set by controls: 0 for no effect and ±100 for the full control effect; nearly all actives have a fitted effect of over 50% in size
* hit, by the source's call; i = inactive; ? = inconclusive; nt = no result shown; [ ] = dose if it differs, or a comment. Calls come from the whole dose curve; as a rule, active = well fitted curve in the direction sought with a large enough effect; inconclusive = small, poorly fitted or top-dose-only effect, or another doubt; inactive = no such curve, though single readings can be large; an effect the other way counts as inactive or inconclusive. Potency is the fitted concentration of half-maximal effect.

SMILES	HP1b binding inh	Sfp PPTase inh	BAZ2B block	G9a block	JMJD2A Tudor
CCN(C(=S)Nc1cccnc1)c1cccc2ccccc12	-11.1%	22.4µM*	?	?	-27.1%
COc1ccc(C(=O)N/N=C(\C)c2ccc3c(c2)C2C=CCC2C(c2ccccc2)N3)cc1 (centres undefined)	-9.3%	79.4µM*	?	7.94µM*	?
CCOC(=O)C1CCN(C2=NC(=O)/C(=C/c3ccc(Cl)cc3)S2)CC1	23.2%	-10.1%	?	0.2%	-12.3%
Cc1cccc(S(=O)(=O)N2CCN(Cc3ccc4c(c3)OCO4)CC2)c1	14.9%	15.7%	-11.5%	-4.0%	-17.9%
CCc1cc(=O)[nH]c(SCC(=O)N2CCC(Cc3ccccc3)CC2)n1	11.6%	nt	10.2%	?	-27.7%
O=C1CC2CCCN2C=C1I (centres undefined)	22.8%	nt	nt	nt	17.8µM*
O=C(CSc1nc2ccccc2c(=O)n1-c1ccccc1)NC(=O)CN1CCCC1=O	-19.7%	25.6%	79.4µM*	50.1µM*	-16.7%
CC1CCCCC1NC(=O)C1CCN(S(=O)(=O)c2cccc3nonc23)CC1 (centres undefined)	-23.0%	23.4%	1.0%	0.3%	-21.9%
CCOC(=O)N1CCN(C(=O)NC2CCCCC2)CC1	19.8%	-2.8%	11.0%	-8.6%[0.0925 µM]	-2.9%
C[n+]1nc(Nc2cccc3ccccc23)sc1-c1ccc(C(=O)O)cc1	nt	-16.1%	-0.1%	1.7%[12.7 µM]	nt
Cc1ccc(NC(=O)Cn2nnc(-c3ccccc3)n2)c(C)c1	14.6%	nt	-0.4%	11.3%[59 µM]	6.1%
CCN1CCN(c2ccc(NC(=O)CCc3c(C)nc4c(-c5ccccc5)c(C)nn4c3C)cc2)CC1	-5.7%	6.8%	-7.2%	79.4µM*	?
Cc1nc(SCC(=O)N2CCN(C(=O)c3ccco3)CC2)c2c(C)c(C)sc2n1	-8.6%	23.6%	8.0%	12.0%[59 µM]	-24.5%
Nc1c(Cl)ncnc1N/N=C/c1ccc(O)cc1	2.3%	56.2µM*	?	8.2%[59 µM]	-17.5%
CCOC(=O)Cn1c(=O)cc(C)c2ccccc21	?	-4.7%	-0.9%	13.4%[59 µM]	12.6µM*
Cc1ccc2sc(NNC(=O)c3cc(=O)c4ccccc4o3)nc2c1C	?	8.91µM*	50.1µM*	7.08µM*	56.2µM*
COc1ccc(-c2cc3ccccc3n2CC(O)CNCCO)cc1 (centres undefined)	?	-19.0%	50.1µM*	35.5µM*	5.01µM*
O=C(c1csnn1)N1CCC2(CCCN(c3ccc(-c4ccccc4)cc3)C2)CC1	nt	-9.3%	nt	5.5%[12.7 µM]	nt
Cc1cc(O)cc2c1O[C@](C)(CCC[C@H](C)CCC[C@H](C)CCCC(C)C)CC2	nt	-11.1%	nt	-35.4%[59 µM]	nt
Cc1ccc(N2CCN(S(=O)(=O)c3nnc(NC(=O)c4ccco4)s3)CC2)cc1	41.6%	-7.7%	-8.0%	28.2µM*	-23.9%
COc1ccc(-c2noc(-c3ccccc3NC(=O)c3cc(OC)c(OC)c(OC)c3)n2)cc1	24.7%	nt	-1.3%	?	-1.3%
CSC1=NC2(CCCCC2)C2=C(CCCC2)N1	24.6%	11.1%	13.4%	44.7µM*	-14.4%
Cc1cccc2sc(N(CCN(C)C)C(=O)c3ccc4ccccc4c3)nc12	-10.4%[57 µM]	-2.4%	?	39.8µM*	?
CC(=O)Nc1ccc(/C=N/Nc2nc3ccccc3s2)cc1	41.1%	-8.3%	-1.4%	-2.8%	-5.1%
NS(=O)(=O)c1ccc(-c2ccc(C=C3C(=O)c4ccccc4C3=O)o2)cc1	51.8%	18.3%	-1.4%	17.8%	-4.3%
SMILES	HP1b binding inh	Sfp PPTase inh	BAZ2B block	G9a block	JMJD2A Tudor
O=S(=O)(NNc1nccc(C(F)(F)F)n1)c1cccc(Cl)c1Cl	10.3%	35.5µM*	-3.4%	8.91µM*	-13.6%
Cc1nn(C(=O)CCCn2cc([N+](=O)[O-])cn2)c(C)c1Cl	2.2%	6.4%	6.0%	-31.5%	20µM*
CCOCCOC(=O)c1ccc(NC(=O)/C=C/c2ccc(OC)c(OC)c2)cc1	28.0%	nt	-5.5%	-0.5%[59 µM]	-7.5%
CC(C)CNC(=O)C1=CC(c2ccc3c(c2)OCO3)=NS(=O)(=O)N1C	45.0%	nt	2.3%	?	-5.6%
COc1cccc(-c2ncc3ccccn23)c1	15.8µM*	-8.1%	35.5µM*	7.08µM*	3.55µM*
CCn1c(C(c2ccccc2)c2ccccc2)n[nH]c1=S	-5.0%	1.5%	-7.0%	7.94µM*	31.6µM*
O=C(N/N=C/c1cc2c(cc1Br)OCO2)c1cccnc1	8.1%	4.9%	9.5%	20.4%	-21.8%
O=C(CSc1nc2ccccc2n1Cc1ccccc1)N/N=C/c1ccco1	15.3%	?	-0.5%	0.5%[59 µM]	-6.5%
CCOC(=O)c1c(NC(=O)CCCC(=O)O)sc2c1CCC2	-16.4%	23.3%	-22.3%	19.8%[12.7 µM]	-15.5%
Cc1ccc(-c2csc(NC(=O)CSc3nc4ccccc4c(=O)n3CCCN(C)C)n2)cc1	?	56.2µM*	?	39.8µM*	44.7µM*
